Measurements as given in PubChem BioAssay AID1461 (National Center for Advancing Translational Sciences (NCATS), 2008).
Screen size: about 220,000 compounds; about 2,300 (1%) were called active. Another 6% or so got no clear call; they are omitted. Shown is part of a subset that was picked to be rich in actives. A call without a number means that no potency is given here. Unmarked numbers belong to inactive results. Calls follow the shape of the dose curve; as a rule, active = well fitted inhibition curve with a large enough effect; inconclusive = small, poorly fitted or top-dose-only effect, or effect the other way; inactive = no such curve, though single readings can be large or run the other way.

Target: Neuropeptide S receptor (Homo sapiens) (UniProt Q6W5P4)
Sequence (Q6W5P4 whole entry, looked up): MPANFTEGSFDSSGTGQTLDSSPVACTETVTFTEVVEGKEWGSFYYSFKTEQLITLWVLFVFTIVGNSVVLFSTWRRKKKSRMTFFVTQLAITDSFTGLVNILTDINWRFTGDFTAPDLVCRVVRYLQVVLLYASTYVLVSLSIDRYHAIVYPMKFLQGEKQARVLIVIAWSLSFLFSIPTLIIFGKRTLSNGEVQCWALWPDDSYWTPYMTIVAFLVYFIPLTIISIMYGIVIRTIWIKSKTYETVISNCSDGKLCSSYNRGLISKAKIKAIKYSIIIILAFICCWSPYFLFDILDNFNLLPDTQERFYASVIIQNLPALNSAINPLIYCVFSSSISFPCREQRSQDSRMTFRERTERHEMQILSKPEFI
Test: qHTS Assay for Antagonists of the Neuropeptide S Receptor: cAMP Signal Transduction; also: nearly all actives have a fitted effect of over 50% in size
Conditions: CHO-NPSR cells, cAMP TR-FRET, antagonist mode; series mostly up to 38.3 µM
Potency is read from the fitted curve at half-maximal effect.

Q: Which Potency does the source give for COc1ccc(/C=C/c2nnc(NC(=O)C(C)C)s2)cc1 here?
A: inactive

Q: How did the Potency turn out when CCC(=O)NC(=S)Nc1ccc(NC(=O)c2ccco2)c(Cl)c1 was run?
A: inactive

Q: Which activity change, negative = inhibition does the source give for C=CCn1c(=S)[nH]c2nc3c(cc2c1=O)COC(C)(C)C3 here?
A: 1.99% [at 46.1 µM]

Q: Cc1ccc(CSc2nnc(-c3cnccn3)n2C)cc1 was tested. Which Potency did it give?
A: inactive

Q: With Cc1ccc(NC(=O)/C(=C/c2ccc([N+](=O)[O-])cc2)NC(=O)c2ccccc2)cc1 as the molecule, how does the Potency read?
A: inactive

Q: Which Potency does the source give for Cc1ccc(-c2c[n+](CC(=O)Nc3ccccc3)c3n2CCC3)cc1 here?
A: inactive

Q: For Cc1cc(C)c(C#N)c(SCc2[nH]nc3c2C(c2ccccc2)C(C#N)=C(N)O3)n1 (stereo unspecified), which Potency is on record?
A: inactive

Q: Which Potency does the source give for Cc1ccc(S(=O)(=O)/N=C(/NC(=S)Nc2c(C)n(C)n(-c3ccccc3)c2=O)c2ccccc2)cc1 here?
A: inactive

Q: For Cc1cccc(-[n+]2c(-c3cccc(Br)c3)[nH]c3nc4ccccc4nc32)c1, which Potency is on record?
A: 10 µM (active)

Q: Which Potency does the source give for Cc1nc(CNS(=O)(=O)c2cc([N+](=O)[O-])ccc2C)cs1 here?
A: inactive

Q: Which activity change, negative = inhibition does the source give for Cc1ccc(NC(=O)C/C(N)=N/O)cc1Cl here?
A: -0.778% [at 7.67 µM]

Q: How did the Potency turn out when N#C/C(=C1\CCCN1)c1nc(-c2ccccc2)cs1 was run?
A: inactive

Q: How did the Potency turn out when COc1ccc(C(CC(=O)N2CCN(c3ccccc3)CC2)c2c(O)cc(OC)cc2OC)cc1 (stereo unspecified) was run?
A: inactive

Q: With CC(=O)c1c(C)[nH]c(=S)c(C#N)c1-c1ccc(F)cc1 as the molecule, how does the Potency read?
A: inactive

Q: C/C(=N/OC(=O)c1c(-c2c(F)cccc2Cl)noc1C)c1cnccn1 was tested. Which Potency did it give?
A: inactive

Q: With O=C(CN1CCCCC1)Nc1ccccc1Cl as the molecule, how does the Potency read?
A: inactive

Q: How did the Potency turn out when Cn1nnc(NC(=S)NC(=O)c2ccccc2)n1 was run?
A: inactive

Q: Which Potency does the source give for Cc1cc(N2C(=O)C(=O)/C(=C(/O)c3ccc(Cl)cc3)C2c2cccc(Br)c2)no1 (stereo unspecified) here?
A: 12.6 µM (active)

Q: Cc1ccc(/C=N/NC(=O)CSc2ccccn2)o1 was tested. Which Potency did it give?
A: inactive

Q: Which Potency does the source give for Cc1cccn2c(CNCC(C)Oc3cccnc3)c(C(=O)N3CCOCC3)nc12 (stereo unspecified) here?
A: inactive

Q: S=c1[nH]nc(-c2cccnc2)n1/N=C/C(Cl)=C\c1ccccc1 was tested. Which Potency did it give?
A: inactive

Q: How did the Potency turn out when Cc1cccc2cc(CN(Cc3ccc4c(c3)OCO4)Cc3nnnn3C3CCCC3)c(=O)[nH]c12 was run?
A: 12.6 µM (active)

Q: Which Potency does the source give for COc1ccc(NC(=O)C2=NNC(=O)CC2)cc1S(=O)(=O)N1CCCCC1 here?
A: inactive

Q: COCCN(Cc1cc2cc3c(cc2nc1Cl)OCO3)C(=O)c1cccc(C)c1 was tested. Which Potency did it give?
A: inactive

Q: Which Potency does the source give for O=C(/C(=C/c1cccc(Cl)c1)c1nc2ccccc2[nH]1)c1ccccc1 here?
A: 10 µM (active)

Q: Which Potency does the source give for COC(C[C@H](O)CC(=O)COCc1ccccc1)OC here?
A: inactive

Q: With Cc1ccc(NNC(=O)c2cccs2)cc1Cl as the molecule, how does the Potency read?
A: inactive

Q: Cc1cccn2c(=O)c(/C=C3\SC(=S)N(CC(C)C)C3=O)c(NCCCOC(C)C)nc12 was tested. Which activity change, negative = inhibition did it give?
A: -1.16% [at 46.1 µM]

Q: O=C(CCCl)Nc1ccc(S(=O)(=O)NCc2ccco2)cc1 was tested. Which Potency did it give?
A: inactive

Q: N#CC1=C(SCc2ccccc2)NC(=O)C(C#N)C12CCCC2 (stereo unspecified) was tested. Which Potency did it give?
A: inactive

Q: CCOC(=O)/C(=C\c1ccc([N+](=O)[O-])cc1)C(=O)c1cc(C(C)=O)c(Nc2ccccc2)s1 was tested. Which Potency did it give?
A: 7.94 µM (active)

Q: How did the Potency turn out when O=C(Nc1cccc(Cl)c1)c1cc([N+](=O)[O-])ccc1N1CCN(CCO)CC1 was run?
A: 10 µM (active)

Q: With COCCN(CCOC)C(=S)Nc1ccccc1Cl as the molecule, how does the Potency read?
A: inactive

Q: CCCn1c(=NC(C)=O)c(C(=O)OCC)cc2c(=O)n3ccccc3nc21 was tested. Which Potency did it give?
A: inactive

Q: S=C(NCCc1ccccc1)Nc1ccccc1 was tested. Which Potency did it give?
A: inactive

Q: How did the Potency turn out when CN(C)C(=S)Nc1ccc(Br)cc1Cl was run?
A: inactive
